From PubChem BioAssay
rTrxR1 inhibitor: inhibitors of rat thioredoxin reductase 1. O89049. recombinant rTrxR1, NADPH fluorescence consumption, selenite substrate. Potency, µM (doses to about 114 µM), for the others: at the top dose activity change, negative = inhibition, hits mostly inhibitors. 390,000 compounds, 1% hits. AID 588453; also: % is scaled to controls: 0 for no effect and ±100 for the full control effect; nearly all actives have a fitted effect of over 65% in size
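Rat TrxR1 (90 nM in the dispensed reagent) was pre-reduced with 400 uM NADPH for 5 min at room temperature, then incubated with compound for 15 min. After 400 uM selenite was added, NADPH fluorescence (Ex 340/Em 450 nm) was followed for 8 min.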
TrxR1 substrate: substrates of rat thioredoxin reductase 1; Potency, µM (doses to about 114 µM), inactives show at the top dose activity change, negative = substrate turnover; 390,000 compounds, 0.01% hits; O89049; purified TrxR1 substrate turnover, NADPH consumption readout; also: % is scaled to controls: 0 for no effect and ±100 for the full control effect; nearly all actives have a fitted effect of over 50% in size
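Rat TrxR1, dispensed at 90 nM, was prereduced with 400 uM NADPH (final) for 5 min at ~22 deg C, then incubated with compound 15 min before 400 uM selenite. A first-read NADPH fluorescence drop versus no-compound background flagged substrates.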
Vif-APOBEC3G blk: inhibitors of Vif-APOBEC3G interaction. Q9HC16. HeLa A3G-eYFP + Vif (tagged APOBEC3G with the HIV-1 protein that degrades it), YFP fluorescence, overnight. Potency, µM (highest dose often 46.1 µM), for the others: at the highest dose activity, negative = active, most hits filed as inhibitors. 410,000 compounds, 0.076% hits. AID 602310; also: % is scaled to controls: 0 for no effect and ±100 for the full control effect; nearly all actives have a fitted effect of over 60% in size
Target sequence (Q9HC16 whole entry, looked up): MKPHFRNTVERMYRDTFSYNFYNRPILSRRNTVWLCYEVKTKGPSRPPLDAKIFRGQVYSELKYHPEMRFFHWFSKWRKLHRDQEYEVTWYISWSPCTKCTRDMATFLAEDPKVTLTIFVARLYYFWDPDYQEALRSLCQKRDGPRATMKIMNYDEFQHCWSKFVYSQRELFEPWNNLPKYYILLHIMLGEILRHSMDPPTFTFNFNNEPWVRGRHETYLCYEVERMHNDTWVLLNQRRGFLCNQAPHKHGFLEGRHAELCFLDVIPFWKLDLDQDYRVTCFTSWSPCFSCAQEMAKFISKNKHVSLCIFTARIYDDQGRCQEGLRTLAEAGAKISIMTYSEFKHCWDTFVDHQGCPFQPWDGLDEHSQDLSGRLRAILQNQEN
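Read-out is eYFP fluorescence (Ex 488/Em 500-530) from Vif-expressing HeLa A3G-eYFP cells; more signal means A3G escaped Vif-mediated degradation. Cells plated overnight, compound pinned in, incubated overnight at 37 deg C.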
Vif-APOBEC3F blk: Vif-A3F binding inhibition; HeLa A3F-eYFP + Vif (tagged APOBEC3F with the HIV-1 protein that degrades it), YFP fluorescence increase; Potency, µM (doses to about 46.1 µM), without a hit: at the highest dose activity, negative = active; 390,000 compounds, 0.2% hits; also: % of control where 0% means no effect; nearly all actives have a fitted effect of over 65% in size
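HeLa cells stably expressing A3F-eYFP plus Vif, plated and incubated overnight at 37 deg C, then exposed to compounds overnight at 37 deg C. Blocked degradation read as raised yellow fluorescence (Ex 488/Em 500-530).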
VDR inh: inhibitors of human vitamin D receptor | AID 504847 | 400,000 compounds, 0.93% hits | Potency, µM, for inactives: max response, negative = inhibition, actives largely listed as inhibitors | P11473 | VDR-SRC2-3 peptide fluorescence polarization, 2 h; also: % is scaled to controls: 0 for no effect and ±100 for the full control effect
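After 23 nl compound addition and a short centrifugation, plates sat for 2 hours at ambient temperature; polarization of fluorescence then indicated loss of VDR binding to peptide SRC2-3.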
An asterisk follows results filed as active; ? = inconclusive; . = no result shown; [ ] = another dose, or the depositor's remark. A selection: hits, their analogues and other compounds. The true share with any hit is near 1.8%. Calls follow the shape of the dose curve; as a rule, active = well fitted curve in the direction sought with a large enough effect; inconclusive = small, poorly fitted or top-dose-only effect, or another doubt; inactive = no such curve, though single readings can be large; an effect the other way counts as inactive or inconclusive. Potency is read from the fitted curve at half-maximal effect.

SMILES	rTrxR1 inhibitor	TrxR1 substrate	Vif-APOBEC3G blk	Vif-APOBEC3F blk	VDR inh
CO/N=C(\C(=O)O)c1csc(NN=C(C)C)n1	4.1%[57.1 µM]	4.2%[57.1 µM]	-1.0%	-2.9%	-12.4%
COc1ccc(OCC(=O)Nc2cccc3ncccc23)cc1	3.3%[57.1 µM]	-8.2%	0.2%	-8.8%	1.0%
CC(C)(C)n1ncc2c(=O)n(Cc3ccccc3CS(=O)(=O)c3ccccc3)cnc21	6.8%	-6.6%	0.3%	.	.
O=C(c1ccc(S(=O)(=O)Cc2cc(F)ccc2F)c([N+](=O)[O-])c1)N1CCCC1	10µM*	-9.0%[57.1 µM]	-25.0%	12.3%	?
O=C(Nc1ccc2nc(-c3ccco3)c(-c3ccco3)nc2c1)N1CCCC1	?	8.0%	-0.9%	.	70.8µM*
O=C(Nc1ccncc1)c1cnn2c1NC(=C1CC1)C=C2C(F)F	-9.8%	-1.5%	-2.8%	.	.
COc1ccc(C(NC(=O)/C=C\c2ccco2)c2ccc(OC)c(OC)c2)cc1 (centres undefined)	8.91µM*	-4.9%	-6.2%	9.4%	-14.4%
CC(NC(=S)Nc1cccc(C(F)(F)F)c1)C(C)(C)C (centres undefined)	-12.6%	-16.9%	0.6%	31.6µM*	-4.0%
Ic1ccc(Nc2nc(NCCN3CCOCC3)nc(N3CCCC3)n2)cc1	-9.2%	-5.9%	-2.1%	.	.
COc1cc(C)cc(C(=O)C=Cc2ccccc2)c1O	-10.1%[2.29 µM]	-6.9%[2.29 µM]	-18.1%	-4.7%	?
Oc1ccc2ccccc2c1CNc1cnc2ccccc2c1	11.2µM*	74.1%	-7.2%	-0.4%	-45.9%
COc1cc(C2NC(=O)C(C#N)=C(S)N2c2ccc(C)cc2)ccc1OC(C)C (centres undefined)	-23.9%	-7.5%	2.1%	-2.6%	28.2µM*
COc1cc(/C=C(/C(=O)c2cccs2)c2nc3ccccc3[nH]2)cc(OC)c1O	56.2µM*	-16.1%	?	5.4%	50.1µM*
CN(C)c1ccc(/C=C/c2ccnc3c(N)cccc23)cc1	-9.9%	-4.0%[0.0914 µM]	?	.	.
O=C(Nc1ccc2nc(-c3ccco3)[nH]c2c1)c1cccs1	70.8µM*	-10.8%	-8.5%	3.0%	5.5%
Cc1ccn2c(NC3CCCC3)c(-c3cccs3)nc2c1	9.6%[57.1 µM]	9.6%[57.1 µM]	2.5%	3.6%	39.8µM*
CCCN1CNc2c(c(=O)[nH]c(=S)n2CCc2cc(C)ccc2C)C1	6.9%	2.3%	.	.	3.2%
Cc1nn(-c2ccccc2)c2nc(-c3ccco3)cc(C(=O)O)c12	?	-18.3%[57.1 µM]	-4.0%	6.7%	0.9%
C=CCOC(=O)c1cc(-c2ccc(/C=C3\C(=O)NC(=O)C(C#N)=C3C)o2)ccc1Cl	?	-10.3%	0.5%	-3.7%	25.1µM*
CC1CC(C)CN(c2oc(-c3ccc(OCc4ccccc4Cl)cc3)nc2C#N)C1 (centres undefined)	-1.0%	12.6%[0.0914 µM]	-0.6%	.	-11.4%
O=C1NC(=O)/C(=C/c2ccc3c(c2)OC(F)(F)O3)S1	-7.7%[57.1 µM]	-3.1%[57.1 µM]	.	.	?
OC[C@H](O)[C@H](O)[C@@H](O)[C@@H](O)[C@@H]1SC(c2ccccc2)=NN1c1ccccc1	?	1.5%	0.7%	7.3%	22.4µM*
CCOC(CN=c1nc(N(C)C)ss1)OCC	4.7%[11.4 µM]	8.2%[11.4 µM]	-8.2%	-1.2%	?
O=C(CCl)N1CCN2C(=O)c3ccccc3C12c1ccc(Cl)cc1 (centres undefined)	5.01µM*	10.7%[57.1 µM]	-29.3%	-2.4%	?
CN(C)CC1CC/C(=C\c2ccc(O)cc2)C1=O (centres undefined)	0.708µM*	-4.8%	-12.6%	7.7%	22.4µM*
SMILES	rTrxR1 inhibitor	TrxR1 substrate	Vif-APOBEC3G blk	Vif-APOBEC3F blk	VDR inh
Cc1cccc(OCCN2C(=O)C(=O)c3cc(C)ccc32)c1	12.1%	-5.8%[0.0914 µM]	?	5.2%	70.8µM*
C(=C\c1ccnc2ccccc12)/c1cccnc1	8.8%	-0.8%	-3.4%	.	.
O=c1[nH]cnc2n[nH]nc12	11.2%	-0.1%	?	.	.
c1ccc2c(-n3ccnc3)nc(-c3ccoc3)nc2c1	.	.	.	.	31.6µM*
Cc1ccnc(NC(=O)c2sc3ccccc3c2Cl)c1	2.1%	7.6%	3.0%	-24.6%	-13.7%
O=C(Cc1ccccc1)Nc1ccc2c(c1)OC1(CCCC1)O2	-10.1%	-5.9%	-2.4%	-1.1%	-8.4%
N#CC1=C(S)N(c2ccccc2)C(c2ccco2)NC1=O (centres undefined)	22.1%[57.1 µM]	6.7%[57.1 µM]	1.5%	1.5%	-6.7%
O=c1[nH]c(=S)[nH]c(-c2ccccc2)c1Cc1c(O)ccc2ccccc12	5.6%[57.1 µM]	?	.	.	22.4µM*
CCOC(C)=O	.	.	.	.	2.1%
c1ccc2[nH]c(NN=C3CCCCCC3)nc2c1	12.8%[57.1 µM]	7.1%[57.1 µM]	0.5%	22.4µM*	8.8%
COC(=O)CSc1nnc(C)c(=O)[nH]1	11.0%	2.8%	0.7%	-7.4%	6.3%
O=C(O)c1c(C(=O)N2N=C3/C(=C/c4ccccc4)CCCC3C2c2ccccc2)cccc1[N+](=O)[O-] (centres undefined)	3.1%[57.1 µM]	5.0%[57.1 µM]	-4.0%	-14.9%	-8.1%
Cc1cc(/C=C2/SC(=S)N(c3cccc(Cl)c3)C2=O)c(C)n1-c1cccnc1	2.4%[11.4 µM]	4.3%[11.4 µM]	-0.1%	-24.2%	11.0%
Cc1cc2ccccn2c1C(=O)c1ccc([N+](=O)[O-])o1	11.2µM*	7.3%[57.1 µM]	?	11.2µM*	-28.9%
O=C(c1ccc2c(=O)n(CCc3ccccc3)c(=O)[nH]c2c1)N1CCN(C(=O)c2ccco2)CC1	1.5%	4.1%	.	.	-9.3%
O=C(CN1C(=O)CSc2ncccc21)Nc1cccc(Cl)c1	24.0%[57.1 µM]	0.4%[57.1 µM]	?	10µM*	-17.5%
CC(Sc1nc(N)c2c3c(sc2n1)CSC(C)(C)C3)C(=O)Nc1ccccc1 (centres undefined)	-5.6%	1.2%	0.1%	4.9%	39.8µM*
O=C(COc1ccc2ccccc2c1)Nc1ccc(O)c(-c2nc3ccccc3o2)c1	9.4%	-3.9%	-0.6%	.	.
O=S(=O)(c1cccc(NC(=S)Nc2ccc(Br)cc2Cl)c1)N1CCOCC1	17.8µM*	5.5%	-0.6%	.	-4.8%
O=C(C#Cc1ccccc1)c1cccc([N+](=O)[O-])c1	0.1µM*	-3.6%	-23.3%	-13.0%	?
CN(C)Cc1c(O)ccc2c1O/C(=C\C=C\c1ccccc1)C2=O	79.4µM*	-22.5%	5.5%	-12.0%	-12.7%
COc1ccccc1/C=C/C=C1\Oc2c(ccc(O)c2CN2CCN(CCO)CC2)C1=O	25.1µM*	1.3%	?	?	?
CS(=O)(=O)n1nc(OC(=O)c2cccs2)cc1N	?	3.0%	-0.4%	2.5%	-25.1%
O=c1c2cc(N3CCOCC3)ccc2[nH]c(=S)n1Cc1cccc(Cl)c1	0.0%	15.1%	-11.0%	2.6%	-20.9%
